Assay results from PubChem BioAssay (Tox21).
Records with an inconclusive call do not appear. A call without a number means that no potency is given here. The source holds several records for some structures; these can differ, active in one and inactive in another. Activity calls are given as the source filed them. Unless noted, calls come from the whole dose curve; as a rule, active = well fitted cell-killing curve with a large enough effect in the repeat runs (not every such curve was filed as active); inconclusive = weak or mixed curves, or effect the other way; inactive = no such curve, though single readings can be large or run the other way.

Molecular target: Peroxisome proliferator-activated receptor delta (Homo sapiens) (UniProt Q03181)
Sequence (Q03181 whole entry, looked up): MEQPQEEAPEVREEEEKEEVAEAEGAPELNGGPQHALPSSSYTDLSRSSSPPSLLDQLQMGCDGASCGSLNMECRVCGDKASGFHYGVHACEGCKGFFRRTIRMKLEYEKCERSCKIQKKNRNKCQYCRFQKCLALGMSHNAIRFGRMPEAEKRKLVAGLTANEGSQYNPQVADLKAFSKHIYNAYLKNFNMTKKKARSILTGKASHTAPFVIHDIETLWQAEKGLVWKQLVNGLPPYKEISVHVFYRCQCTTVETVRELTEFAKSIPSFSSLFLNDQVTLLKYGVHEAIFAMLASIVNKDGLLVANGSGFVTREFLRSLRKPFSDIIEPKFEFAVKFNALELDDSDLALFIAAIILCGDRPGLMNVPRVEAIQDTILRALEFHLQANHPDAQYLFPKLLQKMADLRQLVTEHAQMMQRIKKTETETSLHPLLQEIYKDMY
Assay: qHTS assay to identify small molecule antagonists of the peroxisome proliferator-activated receptor delta (PPARd) signaling pathway (AID 743215; active = well fitted inhibition curve with a large enough effect in the signal ratio in the repeat runs, not every such curve was filed as active; the % refers to the signal ratio;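 note: cells stimulated with agonist L165041 at 300 nM final during compound exposure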; note: potency is the fitted concentration of half-maximal effect)
Conditions: HEK293H PPARd-UAS-bla, beta-lactamase FRET ratio, antagonist, 17 h; series mostly up to 62 µM
Procedure, shortened: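 PPARd-bla HEK293H cells (UAS-bla reporter) preincubated 5 h, then given compound plus 300 nM final L165041 agonist for 17 h at 37 C. Beta-lactamase activity read by LiveBLAzer B/G FRET substrate fluorescence after 2 h at room temperature.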

SMILES	Potency
CC(C)CCCCCCCOP(=O)(Oc1ccccc1)Oc1ccccc1	inactive
O=C(CCl)C(Cl)Cl	49.4 µM (active)
Cc1cc(C(F)(C(F)(F)F)C(F)(F)F)ccc1NC(=O)c1cccc(I)c1C(=O)NC(C)(C)CS(C)(=O)=O	inactive
CC(=O)Nc1ccc2c(c1)Cc1ccccc1-2	inactive
c1ccc2c(c1)OCC(C1=NCCN1)O2 (stereo not drawn)	23.7 µM (active)
Oc1ccc(C(=C(Cl)Cl)c2ccc(O)cc2)cc1	19.5 µM (active)

System: not listed separately
Assay: qHTS assay to identify small molecule agonists of the farnesoid-X-receptor (FXR) signaling pathway - cell viability counter screen (AID 743218; active = well fitted cell-killing curve with a large enough effect in the repeat runs; note: nearly all actives have a fitted effect of over 45% in size; note: potency is the fitted concentration of half-maximal effect)
Conditions: FXR-bla HEK293T viability, CellTiter-Glo luminescence, 16 h; series mostly up to 62.6 µM
Procedure, shortened: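 FXR-UAS-bla HEK 293T cells exposed to compounds for 16 h at 37C. Cytotoxicity read in the same wells by CellTiter-Glo luminescence after 30 min at room temperature, following the beta-lactamase FRET read.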

SMILES	Potency
O=[N+]([O-])c1c2ccccc2cc2ccccc12	inactive
[CH3][Hg][Cl]	13.8 µM (active)
c1ccc(OCC2CO2)cc1 (stereo not drawn)	inactive
CCCCOCN(C(=O)CCl)c1c(CC)cccc1CC	inactive
ClC1=C(Cl)[C@]2(Cl)[C@@H]3[C@@H]4C[C@@H]([C@H]5O[C@@H]45)[C@@H]3[C@@]1(Cl)C2(Cl)Cl	56.4 µM (active)
Cc1cc(C(F)(C(F)(F)F)C(F)(F)F)ccc1NC(=O)c1cccc(I)c1C(=O)NC(C)(C)CS(C)(=O)=O	inactive
CC(=O)Nc1ccc2c(c1)Cc1ccccc1-2	inactive
CC1CCC(C(C)C)C(OC(=O)c2ccccc2N)C1 (stereo not drawn)	60.8 µM (active)
CC[C@H]1C[C@@H]2C[C@H]3c4[nH]c5ccc(OC)cc5c4CCN(C2)[C@@H]13	inactive
CCOP(=O)(NC(C)C)Oc1ccc(SC)c(C)c1 (stereo not drawn)	inactive
CC(=O)C(Cl)(Cl)Cl	inactive
CNC(C)Cc1ccc2c(c1)OCO2 (stereo not drawn)	inactive
Cc1cc(C)cc(OP(=O)(Oc2cc(C)cc(C)c2)Oc2cc(C)cc(C)c2)c1	inactive
COC(=O)N(C(=O)N1CO[C@@]2(C(=O)OC)Cc3cc(Cl)ccc3C2=N1)c1ccc(OC(F)(F)F)cc1	inactive
C=CCC1=C(C)C(OC(=O)C2C(C=C(C)C)C2(C)C)CC1=O (stereo not drawn)	51.9 µM (active)

Molecular target: Bile acid receptor (Homo sapiens) (UniProt Q96RI1)
Sequence (Q96RI1 whole entry, looked up): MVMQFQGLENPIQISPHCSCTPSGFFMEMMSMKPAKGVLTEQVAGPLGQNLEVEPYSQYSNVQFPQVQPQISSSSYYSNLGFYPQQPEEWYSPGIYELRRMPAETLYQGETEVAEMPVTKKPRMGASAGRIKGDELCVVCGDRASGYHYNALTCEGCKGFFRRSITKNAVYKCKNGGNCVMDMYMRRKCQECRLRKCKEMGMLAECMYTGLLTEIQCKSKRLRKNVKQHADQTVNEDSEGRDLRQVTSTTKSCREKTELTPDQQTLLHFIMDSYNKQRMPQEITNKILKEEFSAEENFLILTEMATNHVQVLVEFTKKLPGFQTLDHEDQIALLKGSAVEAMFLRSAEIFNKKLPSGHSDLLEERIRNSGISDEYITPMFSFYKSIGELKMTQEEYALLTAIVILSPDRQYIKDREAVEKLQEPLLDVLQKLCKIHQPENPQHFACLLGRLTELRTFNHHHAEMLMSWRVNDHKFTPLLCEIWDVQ
Assay: qHTS assay to identify small molecule agonists of the farnesoid-X-receptor (FXR) signaling pathway (AID 743220; active = well fitted activation curve with a large enough effect in the signal ratio in the repeat runs, not every such curve was filed as active; the % refers to the signal ratio)
Conditions: HEK293T FXR-UAS-bla, beta-lactamase FRET ratio, 16 h; series mostly up to 62.6 µM
Procedure, shortened: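 Beta-lactamase reporter under UAS control in GeneBLAzer FXR HEK 293T cells (5000/well) measured with LiveBLAzer FRET substrate after 2 h at room temperature. Compound exposure lasted 16 h at 37C.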

SMILES	outcome
Oc1c(Br)c(Br)c(Br)c(Br)c1Br	inactive
S=C=Nc1cccc2ccccc12	inactive
CCC(C)c1cc([N+](=O)[O-])cc([N+](=O)[O-])c1OC(=O)C=C(C)C (stereo not drawn)	inactive
Oc1ccc(C(=C(Cl)Cl)c2ccc(O)cc2)cc1	inactive

System: not listed separately
Assay: qHTS assay to identify small molecule antagonists of the farnesoid-X-receptor (FXR) signaling pathway - cell viability counter screen (AID 743221); note: nearly all actives have a fitted effect of over 50% in size; note: potency is the fitted concentration of half-maximal effect
Conditions: FXR-bla HEK293T viability, CellTiter-Glo luminescence, 16 h; series mostly up to 62.6 µM
Procedure, shortened: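 Here viability was scored by luminescence after CellTiter-Glo addition to wells already read for beta-lactamase. Prior treatment: compound plus CDCA (50 uM final), 16 h, 37 C, HEK 293T FXR-bla cells.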

SMILES	Potency
[CH3][Hg][Cl]	38.8 µM (active)
CC(C)CCCCCCCOP(=O)(Oc1ccccc1)Oc1ccccc1	inactive
O=c1ssc(Cl)c1Cl	inactive
CC(C)(C)c1ccc(CSc2cnn(C(C)(C)C)c(=O)c2Cl)cc1	inactive
O=C(CCl)C(Cl)Cl	49.4 µM (active)
c1ccc(OCC2CO2)cc1 (stereo not drawn)	inactive
O=c1[nH]c2ccccc2n1CCCN1CCC(n2c(=O)[nH]c3cc(Cl)ccc32)CC1	inactive
CS(=O)(=O)c1ccc(C(=O)C2C(=O)CCCC2=O)c([N+](=O)[O-])c1	inactive
Nc1ccc(Cc2ccc(N)c(Cl)c2)cc1Cl	inactive
Cc1cc(C(F)(C(F)(F)F)C(F)(F)F)ccc1NC(=O)c1cccc(I)c1C(=O)NC(C)(C)CS(C)(=O)=O	inactive
O=C(O)COc1nc(Cl)c(Cl)cc1Cl	inactive
CC(=O)Nc1ccc2c(c1)Cc1ccccc1-2	inactive
CC[C@H]1C[C@@H]2C[C@H]3c4[nH]c5ccc(OC)cc5c4CCN(C2)[C@@H]13	inactive
CCOP(=O)(NC(C)C)Oc1ccc(SC)c(C)c1 (stereo not drawn)	inactive
Oc1ccc2ccc3cccc4ccc1c2c34	inactive
CC1(C)CC/C(=C/c2ccc(Cl)cc2)C1(O)Cn1cncn1 (stereo not drawn)	inactive
CC(C)CC(C)(c1ccc(O)cc1)c1ccc(O)cc1	55.1 µM (active) and inactive
CC(=O)C(Cl)(Cl)Cl	inactive
CCC(C)c1cc([N+](=O)[O-])cc([N+](=O)[O-])c1OC(=O)C=C(C)C (stereo not drawn)	inactive
Cc1cc(C)cc(OP(=O)(Oc2cc(C)cc(C)c2)Oc2cc(C)cc(C)c2)c1	inactive
CC(C)Oc1cccc(NC(=O)c2ccccc2C(F)(F)F)c1	inactive
Oc1ccc(C(=C(Cl)Cl)c2ccc(O)cc2)cc1	inactive
Oc1cc(Cl)c(Cl)c(Cl)c1	inactive
O=S(=O)(c1ccc(Cl)cc1)c1ccc(Cl)cc1	inactive
COC(=O)N(C(=O)N1CO[C@@]2(C(=O)OC)Cc3cc(Cl)ccc3C2=N1)c1ccc(OC(F)(F)F)cc1	inactive
C=CCC1=C(C)C(OC(=O)C2C(C=C(C)C)C2(C)C)CC1=O (stereo not drawn)	46.3 µM (active)

Molecular target: Vitamin D3 receptor (Homo sapiens) (UniProt P11473)
Sequence (P11473 whole entry, looked up): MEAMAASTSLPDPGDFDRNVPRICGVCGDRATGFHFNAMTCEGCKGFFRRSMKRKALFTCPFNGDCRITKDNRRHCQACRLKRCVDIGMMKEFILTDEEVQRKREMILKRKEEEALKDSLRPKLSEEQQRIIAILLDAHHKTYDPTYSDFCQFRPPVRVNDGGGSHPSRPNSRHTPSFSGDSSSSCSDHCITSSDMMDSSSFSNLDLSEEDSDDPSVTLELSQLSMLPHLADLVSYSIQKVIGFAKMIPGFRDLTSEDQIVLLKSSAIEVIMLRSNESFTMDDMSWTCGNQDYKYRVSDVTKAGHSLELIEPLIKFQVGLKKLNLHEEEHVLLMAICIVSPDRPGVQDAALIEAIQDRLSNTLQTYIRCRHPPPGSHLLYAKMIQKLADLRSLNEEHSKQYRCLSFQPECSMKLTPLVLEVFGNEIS
Assay: qHTS assay to identify small molecule agonists of the vitamin D receptor (VDR) signaling pathway (AID 743222; calls by dose curve)
Conditions: HEK293T VDR-UAS-bla, beta-lactamase FRET ratio, 16 h; series mostly up to 63.5 µM
Procedure, shortened: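 VDR-bla cells plated 4 h at 37 C, then exposed to compounds for 16 h at 37 C. Beta-lactamase reporter activity measured by fluorescence after 2 h room-temperature loading with LiveBLAzer B/G FRET substrate.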

SMILES	Potency
O=c1ssc(Cl)c1Cl	inactive
CC(C)(C)c1ccc(CSc2cnn(C(C)(C)C)c(=O)c2Cl)cc1	inactive
CCCSP(=O)(OCC)SCCC	inactive
O=C(O)COc1nc(Cl)c(Cl)cc1Cl	inactive
c1ccc2c(c1)OCC(C1=NCCN1)O2 (stereo not drawn)	inactive
Nc1ccc(Sc2ccc(N)cc2)cc1	inactive
CCOP(=O)(NC(C)C)Oc1ccc(SC)c(C)c1 (stereo not drawn)	inactive
CNC(C)Cc1ccc2c(c1)OCO2 (stereo not drawn)	inactive
Cc1cc(C)cc(OP(=O)(Oc2cc(C)cc(C)c2)Oc2cc(C)cc(C)c2)c1	inactive
CC(C)Oc1cccc(NC(=O)c2ccccc2C(F)(F)F)c1	inactive
Oc1cc(Cl)c(Cl)c(Cl)c1	inactive
O=S(=O)(c1ccc(Cl)cc1)c1ccc(Cl)cc1	inactive
